{"source": "PubChem BioAssay AID2283112", "about": "(EPA ToxCast)", "note": "Inconclusive results are not listed. Activity calls are given as the source filed them. How the source made its calls: active means hit-call score of the fitted dose curve at least 0.9, where 1 is the maximum; inconclusive means response in the unintended direction; inactive means score below 0.9.", "data": [{"target": "rat CYP1A1, Cyp1a1 (gene 24296) (UniProt P00185)", "sequence (P00185 whole entry, looked up)": "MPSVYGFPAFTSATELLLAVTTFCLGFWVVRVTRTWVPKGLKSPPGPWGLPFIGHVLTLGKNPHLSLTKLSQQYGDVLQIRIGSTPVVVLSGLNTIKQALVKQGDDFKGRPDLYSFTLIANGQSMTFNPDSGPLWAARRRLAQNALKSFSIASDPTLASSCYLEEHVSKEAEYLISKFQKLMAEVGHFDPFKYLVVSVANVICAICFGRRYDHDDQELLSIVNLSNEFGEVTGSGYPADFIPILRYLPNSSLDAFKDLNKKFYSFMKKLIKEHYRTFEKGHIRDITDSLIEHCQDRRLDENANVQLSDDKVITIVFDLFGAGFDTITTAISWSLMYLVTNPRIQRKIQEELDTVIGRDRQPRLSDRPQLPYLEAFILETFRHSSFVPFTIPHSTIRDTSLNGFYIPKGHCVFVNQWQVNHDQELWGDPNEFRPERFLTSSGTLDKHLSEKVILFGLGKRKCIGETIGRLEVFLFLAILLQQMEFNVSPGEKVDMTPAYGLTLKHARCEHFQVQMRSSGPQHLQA", "assay": "NVS_ADME_rCYP1A1: NovaScreen (NVS) CYP450-related Enzyme Activity (ADME) Assay for rat CYP1A1", "protocol": "NVS_ADME_rCYP1A1 is a biochemical, single-readout assay that uses extracted gene-proteins from baculovirus-insect cells in a cell-free assay. Measurements were taken 1 hour after chemical dosing in a 96-well plate.NVS_ADME_rCYP1A1 is one of one assay component(s) measured or calculated from the NVS_ADME_rCYP1A1 assay. It is designed to make measurements of enzyme activity, a form of enzyme reporter, as detected with fluorescence intensity signals by Fluorescence technology.Data from the assay component NVS_ADME_rCYP1A1 was analyzed into 1 assay endpoint. This assay endpoint, NVS_ADME_rCYP1A1, was analyzed in the positive analysis fitting direction relative to Acetonitrile as the negative control and baseline of activity. Using a type of enzyme reporter, loss-of-signal activity can be used to understand changes in the enzymatic activity as they relate to the gene Cyp1a1. Furthermore, this assay endpoint can be referred to as a primary readout, because this assay has produced multiple assay endpoints where this one serves a enzymatic activity function. To generalize the intended target to other relatable targets, this assay endpoint is annotated to the cyp intended target family, where the subfamily is xenobiotic metabolism.\nBinding assays used specific radioligands (tritiated, iodinated) with non-radioactive competitive displacement ligands in agonist or antagonist protocols (as indicated) and various reference compounds and inhibitors to titrate specific binding to receptors and transporters. Most enzyme assays (CYPs, kinases, phosphatases, proteases, HDACs) used recombinant protein and specific substrates (fluorescence mostly, some colorimetric and radioactive) and inhibitors, followed by a biochemical separation of substrate and product. All assays for the biochemical HTS were initially run in duplicate at a single concentration (10 uM for CYP450 assays and 25 uM for all others). Assay-chemical combinations meeting a pre-defined threshold (e.g., 30% inhibition and other criteria defined below) were then run in singleton concentration-response format with maximum concentration of 20 uM for CYPs and 50 uM for all others. Each assay was run with positive and negative controls, and concurrent controls on every plate. The follow-up (secondary) screen tested active chemical-pairs in concentration series, as well as a few additional assays not tested in the primary screen, some selected negative inactives, and several cases re-run in the concentration series for confirmatory purposes.", "values": [{"smiles": "CCCN(CCOc1c(Cl)cc(Cl)cc1Cl)C(=O)n1ccnc1", "AC50": "2.23 µM (active)"}, {"smiles": "CC(C)(C)C(=O)C(Oc1ccc(Cl)cc1)n1cncn1", "note": "(stereo not given)", "AC50": "16.9 µM (active)"}, {"smiles": "CC[C@H](C)[C@H]1O[C@]2(C=C[C@@H]1C)C[C@@H]1C[C@@H](C/C=C(\\C)[C@@H](O[C@H]3C[C@H](OC)[C@@H](O[C@H]4C[C@H](OC)[C@@H](NC)[C@H](C)O4)[C@H](C)O3)[C@@H](C)/C=C/C=C3\\CO[C@@H]4[C@H](O)C(C)=C[C@@H](C(=O)O1)[C@]34O)O2", "outcome": "inactive"}, {"smiles": "CCOP(=S)(OCC)SCn1c(=O)oc2cc(Cl)ccc21", "outcome": "inactive"}, {"smiles": "CC[C@H](C)[C@H]1O[C@]2(C=C[C@@H]1C)C[C@@H]1C[C@@H](C/C=C(\\C)[C@@H](O[C@H]3C[C@H](OC)[C@@H](O[C@H]4C[C@H](OC)[C@@H](O)[C@H](C)O4)[C@H](C)O3)[C@@H](C)/C=C/C=C3\\CO[C@@H]4[C@H](O)C(C)=C[C@@H](C(=O)O1)[C@]34O)O2", "note": "(tested in a mixture with another compound)", "outcome": "inactive"}, {"smiles": "COc1nc(C)nc(NC(=O)NS(=O)(=O)c2ccccc2Cl)n1", "outcome": "inactive"}, {"smiles": "COP(=S)(OC)Oc1ccc([N+](=O)[O-])cc1", "outcome": "inactive"}, {"smiles": "COP(=S)(OC)Oc1ccc([N+](=O)[O-])c(C)c1", "outcome": "inactive"}, {"smiles": "COP(=S)(OC)SCn1nnc2ccccc2c1=O", "outcome": "inactive"}, {"smiles": "CCOP(=S)(OCC)Oc1ccc([N+](=O)[O-])cc1", "AC50": "7.95 µM (active)"}]}]}
